Bioassay records: PubChem, National Center for Advancing Translational Sciences (NCATS)
An excerpt weighted towards active compounds, which were near 10% of everything screened.
HEK293 tox: cytotoxic compounds in HEK 293 cells; HEK 293 viability, ATP luminescence (CellTiter-Glo), 48-72 h; Potency, µM (series often up to 115 µM), inactives show at the top dose activity change, negative = cytotoxicity, usual class: inhibitors; hit rate 6.6% among 94,000; AID 1345083; note: % is set by controls: 0 for no effect and ±100 for the full control effect; nearly all actives have a fitted effect of over 60% in size
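HEK 293 cells seeded at 250 cells/well were exposed to compound for 48 or 72 hr at 37 degree Celsius. Viability taken as ATP content by CellTiter-Glo luminescence.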
hNpr1 antagonist: human Npr1 receptor antagonism | Potency, µM (series often up to 46.3 µM), for the others: at the highest dose activity change, negative = inhibition, actives largely listed as inhibitors | hit rate 1.6% among 76,000 | HEK293 hNpr1 GloSensor cGMP, ANP-stimulated luminescence; calls by dose curve; note: % is set by controls: 0 for no effect and ±100 for the full control effect; nearly all actives have a fitted effect of over 60% in size
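HEK293 cells stably expressing human Npr1 and cGMP GloSensor pGS-40F, loaded 2 h with 2% GloSensor reagent, given compound 30 min at room temperature. Luminescence read before and 20 min after 0.1 nM hNppA.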
GPT2 inhibitor: inhibitors of human GPT2 alanine aminotransferase | Q8TD30 | Recombinant GPT2, coupled pyruvate oxidase/HRP Amplex Red fluorescence | Potency, µM (series often up to 57.7 µM), without a hit: top-dose activity change, negative = inhibition, usual class: inhibitors | hit rate 0.25% among 100,000 | AID 1671188; note: % is set by controls: 0 for no effect and ±100 for the full control effect; nearly all actives have a fitted effect of over 60% in size
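Fluorescence read-out: pyruvate from GPT2 turnover coupled to pyruvate oxidase, HRP and Amplex Red (0.2mM ThPP, 0.2U/mL PO and HRP, 50uM Amplex final). Substrates 250uM a-KG, 2mM L-alanine; enzyme 10ng/uL; 30 min RT.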
FLuc inh: Photinus pyralis luciferase inhibition. P08659. purified P. pyralis luciferase, luminescence, biochemical. Potency, µM (highest dose often 115 µM), hits mostly inhibitors. hit rate 2.5% among 76,000. AID 1347043; note: % is set by controls: 0 for no effect and ±100 for the full control effect; nearly all actives have a fitted effect of over 65% in size
Target sequence (P08659 whole entry, looked up): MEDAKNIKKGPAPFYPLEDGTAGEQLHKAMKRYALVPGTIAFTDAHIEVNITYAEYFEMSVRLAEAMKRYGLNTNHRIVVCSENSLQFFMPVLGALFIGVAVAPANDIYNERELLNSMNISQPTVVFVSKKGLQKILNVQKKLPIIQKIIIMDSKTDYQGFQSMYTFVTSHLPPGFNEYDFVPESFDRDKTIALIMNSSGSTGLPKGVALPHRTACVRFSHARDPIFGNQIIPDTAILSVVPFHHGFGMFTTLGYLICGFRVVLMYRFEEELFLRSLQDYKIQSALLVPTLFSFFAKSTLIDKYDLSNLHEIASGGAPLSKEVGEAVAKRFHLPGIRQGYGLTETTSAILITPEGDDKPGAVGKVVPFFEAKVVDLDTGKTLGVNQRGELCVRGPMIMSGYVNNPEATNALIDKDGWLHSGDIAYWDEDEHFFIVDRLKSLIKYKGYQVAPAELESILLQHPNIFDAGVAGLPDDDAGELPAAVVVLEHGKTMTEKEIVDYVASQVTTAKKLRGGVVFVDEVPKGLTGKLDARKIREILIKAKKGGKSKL
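Luminescence read by CCD imager after adding enzyme (10nM final) to wells holding compound, titrated in qHTS. Substrates 10uM each D-luciferin and ATP; buffer 50mM Tris acetate pH 7.5, 10mM Mg acetate, Tween-20, BSA.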
3T3 cytotox: kills NIH 3T3 cells | hit rate 4.3% among 94,000 | NIH 3T3 viability, CellTiter-Glo ATP luminescence, 48-72 h | AID 1345082 | Potency, µM (series often up to 96.7 µM), for inactives: at the top dose activity change, negative = cytotoxicity, usual class: inhibitors; note: % is set by controls: 0 for no effect and ±100 for the full control effect; nearly all actives have a fitted effect of over 55% in size
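Viability of NIH 3T3 cells after 48 or 72 hr compound treatment at 37 °C was assessed by CellTiter-Glo, with luminescence imaged following a 10 min room-temperature step.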
NPR1 antag cnf: confirmation of human Npr1 natriuretic peptide receptor antagonists | hit rate 76% among 1,400 | shares compounds with hNpr1 antagonist | AID 1347044 | Potency, µM (top dose mostly 57.6 µM), inactives show at the top dose activity change, negative = inhibition, actives largely listed as inhibitors | HEK293 hNpr1 cGMP GloSensor luminescence, ANP-stimulated; calls by dose curve; note: nearly all actives have a fitted effect of over 70% in size
Npr2 selectivity: selectivity test of Npr1 antagonists against human Npr2; hit rate 67% among 1,400; Potency, µM (highest dose often 57.6 µM), for inactives: at the highest dose activity change, negative = inhibition, actives largely listed as inhibitors; shares compounds with hNpr1 antagonist; AID 1347046; HEK293 hNpr2 GloSensor cGMP luminescence, CNP-stimulated; calls by dose curve; note: nearly all actives have a fitted effect of over 70% in size
FLuc inh counter: FLuc enzyme inhibition, Npr1 counter-screen | shares compounds with hNpr1 antagonist | Potency, µM (titrated, usually from 57.6 µM), for inactives: at the highest dose activity change, negative = inhibition, usual class: inhibitors | hit rate 0.7% among 1,400 | purified FLuc enzyme, luminescence, Km substrate | AID 1347047; note: series mostly up to about 58 µM; 0% is about no effect
GloSensor cGMP: reduces cGMP signal in GloSensor control cells. shares compounds with hNpr1 antagonist. HEK293 GloSensor cGMP, SNP-stimulated, luminescence. Potency, µM (titrated, usually from 57.6 µM), inactives show at the top dose activity change, negative = inhibition, actives largely listed as inhibitors. hit rate 69% among 1,400; calls by dose curve; note: % is set by controls: 0 for no effect and ±100 for the full control effect; nearly all actives have a fitted effect of over 70% in size
* marks the source's active call; other numbers are inactive results; i = inactive; ? = inconclusive; . = not tested or not shown; [ ] = dose if it differs, or a comment. Unless noted, calls come from the whole dose curve; as a rule, active = well fitted curve in the direction sought with a large enough effect; inconclusive = small, poorly fitted or top-dose-only effect, or another doubt; inactive = no such curve, though single readings can be large; an effect the other way counts as inactive or inconclusive. Potency is the fitted concentration of half-maximal effect.

SMILES | HEK293 tox | hNpr1 antagonist | GPT2 inhibitor | FLuc inh | 3T3 cytotox | NPR1 antag cnf | Npr2 selectivity | FLuc inh counter | GloSensor cGMP
O=C(NCc1ccccc1Cl)c1cc2n(n1)CC(c1ccc(Cl)cc1)OC2 (centres undefined) | ? | ? | ? | i | ? | ? | ? | -2% | ?
CC(=O)Nc1ccc(S(=O)(=O)N[C@H]2CO[C@H]3[C@@H]2OC[C@H]3OC(=O)Nc2ccc(Oc3ccccc3)cc2)cc1 | ? | 11µM* | ? | i | ? | 12µM* | 17µM* | ? | 12µM*
Cc1ccc(NC(=O)Cn2ccn3nc4c(c3c2=O)CCCC4)cc1Cl | -14% | -8% | i | i | -24% | . | . | . | .
COc1cccc(CC(=O)N2CCCn3nc(C)c(-c4ccccc4-c4ccccc4)c32)c1 | ? | ? | 5%[88.5 µM] | i | 79µM* | ? | 31µM* | 2%[86.2 µM] | -25%[86.2 µM]
O=C1NC2(CCCN(CC3CC3)C2)Oc2ccccc21 (centres undefined) | -15%[172 µM] | 0%[70.6 µM] | 0%[88.5 µM] | i | -19%[138 µM] | . | . | . | .
COCCCNC(=O)[C@@H]1CCCN1c1nccc(Nc2ccccc2OC)n1 | -3% | . | i | . | -16% | . | . | . | .
O=[S+]([O-])(NC1CCCN(c2ccnc3ccnn23)C1)c1cccc(C(F)(F)F)c1 (centres undefined) | ? | . | i | . | ? | . | . | . | .
Cc1ccc(C(=O)NC2CCN(c3nc4ncccc4o3)CC2)cc1 | -12%[172 µM] | 5%[70.6 µM] | i | i | -32%[138 µM] | . | . | . | .
Cc1noc(C)c1[S+](=O)([O-])NC1CCN(c2ccc3nnc(C)n3n2)CC1 | -18% | . | . | . | -23% | . | . | . | .
CCn1cnnc1-c1nn(C)c2c1CN(C(=O)Cc1cccc(F)c1)CC2 | i | -2% | i | i | i | . | . | . | .
CC(=O)N(C1CCOCC1)C1CCN(S(=O)(=O)c2ccc(Br)cc2)CC1 | -15% | . | -8% | . | -29% | . | . | . | .
CN(C1CCc2nn(CC3CC3)c(=O)n2CC1)S(=O)(=O)c1ccc2c(c1)OCCO2 (centres undefined) | -28% | . | i | . | ? | . | . | . | .
COCC1(O)CCOC2(CCN(C(=O)C3CCC3)CC2)C1 (centres undefined) | i | . | i | . | -18% | . | . | . | .
CN1CCN(c2cc(=O)c3ccnc(Nc4ccccn4)c3o2)CC1 | -6%[172 µM] | 1%[70.6 µM] | 4%[88.5 µM] | i | ? | . | . | . | .
CCCc1ccc(CN2CCCC(O)(CN(C)C)C2)o1 (centres undefined) | -26% | 5% | 0% | i | -11% | . | . | . | .
COc1ccc(C(=O)N2CCN(c3cc(-c4cccs4)[nH]n3)CC2)cc1 | ? | ? | i | i | ? | . | . | . | .
NS(=O)(=O)c1ccc(CCNC(=O)c2cc3n(n2)CC(c2ccc(Cl)cc2)OC3)cc1 (centres undefined) | 45µM* | 14µM* | 5% | i | ? | 24µM* | ? | 1% | 24µM*
Cc1cccc(C(=O)N2CCC(Cc3nc(C(C)C)no3)CC2)c1 | ? | -23% | i | i | ? | . | . | . | .
CC(=O)N1CCN(c2nc3c(s2)CC(C(=O)Nc2cccc(C(C)(C)C)c2)CC3)CC1 (centres undefined) | ? | 18µM* | 1% | i | ? | 12µM* | 15µM* | 27% | 11µM*
O=C(c1ccc2[nH]ccc2c1)N1CCCN(c2cc(-c3ccc(Br)cc3)[nH]n2)CC1 | 22µM* | 4.5µM* | ? | i | 32µM* | 24µM* | 24µM* | -13% | 19µM*
Cc1cc(C(=O)Nc2ccc(C(O)[C@H]3COCC(=O)N3Cc3ccc(C(F)(F)F)cc3)cc2)n(C)n1 (some centres undefined) | ? | -4% | 3% | i | ? | . | . | . | .
COc1cc(Cl)ccc1C(=O)N1CCN(C(=O)c2nnn3c2COC(c2ccccc2)C3)CC1 (centres undefined) | ? | ? | i | i | ? | 22µM* | ? | 3% | 31µM*
Cc1nc2c(c(-c3ccc(O)cc3)n1)CN(Cc1ccc(N(C)C)cc1)CCC2 | ? | -27% | i | i | ? | . | . | . | .
COc1cccc([S+](=O)([O-])N2CCC3(CC2)C(=O)Nc2ccccc23)c1 | ? | 13µM* | ? | i | ? | 20µM* | 20µM* | 2%[86.2 µM] | 16µM*
CN(Cc1ccccc1)C(=O)C[C@@H]1CCNC[C@@H]1Cc1cc(CSc2ccccc2)on1 | ? | 1% | -4% | i | ? | . | . | . | .
COc1cccc(-c2cc(C3CCN(C(=O)c4ccccc4Br)CC3)[nH]n2)c1 | 28µM* | 18µM* | i | i | ? | 24µM* | 24µM* | 0% | 22µM*
COc1ccc(-c2noc(CC3CCN(C(=O)CCCc4ccccc4)CC3)n2)cc1 | 28µM* | ? | i | i | ? | 17µM* | 19µM* | -6% | 19µM*
CCOc1ccccc1C(=O)NC1CCN(c2cc(-c3ccccc3)[nH]n2)C1 (centres undefined) | ? | 2% | ? | i | ? | . | . | . | .
CN(C(=O)c1cnc2n[nH]c(-c3ccccc3)c2n1)c1ccccc1 | ? | 16µM* | 1%[88.5 µM] | i | ? | 31µM* | 31µM* | 2%[86.2 µM] | 20µM*
O=C(Nc1cccc(C(F)(F)F)c1)O[C@@H]1CO[C@H]2[C@@H]1OC[C@@H]2Nc1nccc(-c2ccc(-c3ccccc3)cc2)n1 | -24% | 0% | i | i | -14% | . | . | . | .
